Experiment [1] can be described thus: compound effects on lung adenocarcinoma cell viability – A549, calcein-AM fluorescence, 48 h, basal, profiling panel (AID 1162). Further: test concentration not given here. The settings on record: higher = more signal.
Experiment [2] can be described thus: compound effects on differentiated 3T3-L1 adipocyte viability – cell-based, 3T3-L1 adipocytes, calcein-AM fluorescence, 48 h, basal, profiling panel (AID 1163). Further: test concentration not given here. The settings on record: 3T3-L1 adipocytes viability, higher = more signal.
Experiment [3] can be described thus: compound effects on hepatocellular carcinoma cell viability – HepG2, calcein-AM fluorescence, 48 h, basal, profiling panel (AID 1164). Further: test concentration not given here. The settings on record: higher = more signal.
Experiment [4] in a line: compound effects on multiple myeloma cell viability – MM1S, calcein-AM fluorescence, 48 h, basal, profiling panel (AID 1165). Further: test concentration not given here. Conditions: higher = more signal.
The nature of experiment [5]: calcein-AM signal in unstimulated myeloma cells – cell-based, calcein-AM fluorescence, 48 h, PK04 Diversity Set, profiling panel (AID 1166).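 Further: cells grown under basal conditions without added stimulus; test concentration not given here.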 The settings on record: RPMI8226 myeloma viability, higher = more signal.
A short description of experiment [6]: JC-1 mitochondrial signal, unstimulated HepG2 cells – cell-based, JC-1 fluorescence, 24 h, 100 nL compound, profiling panel (AID 1167). Further: test concentration not given here. Conditions: HepG2 mitochondrial potential, higher = more signal.
Experiment [7] is described as follows: JC-1 mitochondrial signal, unstimulated adipocytes – cell-based, JC-1 fluorescence, 3T3-L1 adipocytes, 24 h, 100 nL compound, profiling panel (AID 1168). Further: test concentration not given here. The settings on record: JC-1 mitochondrial fluorescence, higher = more signal, called active from +8 up or from −8 down.
Experiment [8] can be described thus: JC-1 mitochondrial signal, unstimulated myeloma cells – cell-based, JC-1 fluorescence, RPMI8226, 24 h, 100 nL compound, profiling panel (AID 1169). Further: test concentration not given here. The settings on record: JC-1 mitochondrial potential fluorescence, higher = more signal.
Experiment [9] is described as follows: JC-1 mitochondrial signal, unstimulated MM1S myeloma – cell-based, JC-1 fluorescence, 24 h, 100 nL compound, profiling panel (AID 1170). Further: test concentration not given here. Conditions: MM1S mitochondrial potential, higher = more signal.
Experiment [10] in a line: resazurin metabolic signal in A549 cells – cell-based, resazurin fluorescence, 24 h, PK04 Diversity Set, profiling panel (AID 1171). Further: test concentration not given here. The settings on record: A549 viability, higher = more signal, called active from +8 up or from −8 down. (The colour change of resazurin is a common sign of viable cells or microbes.)
A short description of experiment [11]: resazurin metabolic signal in HepG2 cells – cell-based, resazurin fluorescence, 24 h, PK04 Diversity Set, profiling panel (AID 1172). Further: test concentration not given here. Conditions: HepG2 viability, higher = more signal.
Experiment [12] can be described thus: budding yeast growth changes without added modifier – OD600, strain BY4716, 24 h, basal condition, primary screen (AID 1173). Conditions: S. cerevisiae BY4716 growth, OD600, 24 h; higher = more signal, called active from +8 up or from −8 down.
Experiment [13] can be described thus: viability profiling in MM1S myeloma cells – cell-based, resazurin fluorescence, basal, 24 h, PK04 Diversity Set, profiling panel (AID 1174). Further: test concentration not given here. Conditions: higher = more signal, called active from +8 up or from −8 down.
The target of experiment [14] is Dihydroorotate dehydrogenase (quinone), mitochondrial (Plasmodium falciparum (isolate 3D7)) (UniProt Q08210). Description: inhibition of P. falciparum DHODH – biochemical, C-terminal His tag, absorbance 600 nm, primary screen (AID 1175).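 Further: recombinant parasite enzyme with a five histidine tag at its C terminus; test concentration not given here.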 Conditions: PfDHODH enzyme, DCIP absorbance 600 nm; higher = more signal, called active from +8 up or from −8 down.
Experiment [15] is described as follows: inhibition of PAO1 biofilm formation – strain PAO1, LB-PBS medium, absorbance 600 nm, primary screen (AID 1176). Further: test concentration not given here. The settings on record: P. aeruginosa PAO1 growth/biofilm, A600, 12 h; higher = more signal.
A short description of experiment [16]: growth modulation of vineyard yeast isolate – strain RM11-1a, OD600, basal, 24 h, primary screen (AID 1177).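 Further: cultures grown under basal conditions with no added stressor; test concentration not given here.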 The settings on record: S. cerevisiae RM11-1a growth, OD600, 24 h; higher = more signal, called active from +8 up or from −8 down.
The nature of experiment [17]: growth of efflux-deficient E. coli DRC39 – strain DRC39, OD650, 24 h, E. coli filamentation inducers, primary screen (AID 1178).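 Further: growth measured as culture turbidity by optical density at 650 nm; test concentration not given here.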 The settings on record: E. coli DRC39 acrAB, higher = more signal, called active from +8 up or from −8 down.
Experiment [18] in a line: growth of efflux-deficient E. coli DRC39 – strain DRC39, OD650, 48 h, E. coli filamentation inducers, primary screen (AID 1179).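 Further: screen aims at cell division blockers that make cells filament.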 Conditions: E. coli DRC39 delta-acrAB growth, higher = more signal, called active from +8 up or from −8 down.
Experiment [19] is described as follows: viability profiling in RPMI8226 myeloma cells – cell-based, resazurin fluorescence, basal, 24 h, PK04 Diversity Set, profiling panel (AID 1180).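 Further: RPMI8826 multiple myeloma cell line at 5000 cells per well; test concentration not given here.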 Conditions: higher = more signal.
Experiment [20] addresses E3 ubiquitin-protein ligase XIAP (Homo sapiens) (UniProt P98170). As to the kind of experiment: small molecules binding XIAP protein – biophysical, small-molecule microarray, fluorescence 635 nm, primary screen (AID 1181).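 Further: score merges 667 nm emission and signal to noise over triplicate slides.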 The settings on record: higher = more signal.

Activity calls are given as the source filed them. Unless noted, how the calls were made is not given here.

Sequence of Dihydroorotate dehydrogenase (quinone), mitochondrial (Plasmodium falciparum (isolate 3D7)) (Q08210 whole entry, looked up): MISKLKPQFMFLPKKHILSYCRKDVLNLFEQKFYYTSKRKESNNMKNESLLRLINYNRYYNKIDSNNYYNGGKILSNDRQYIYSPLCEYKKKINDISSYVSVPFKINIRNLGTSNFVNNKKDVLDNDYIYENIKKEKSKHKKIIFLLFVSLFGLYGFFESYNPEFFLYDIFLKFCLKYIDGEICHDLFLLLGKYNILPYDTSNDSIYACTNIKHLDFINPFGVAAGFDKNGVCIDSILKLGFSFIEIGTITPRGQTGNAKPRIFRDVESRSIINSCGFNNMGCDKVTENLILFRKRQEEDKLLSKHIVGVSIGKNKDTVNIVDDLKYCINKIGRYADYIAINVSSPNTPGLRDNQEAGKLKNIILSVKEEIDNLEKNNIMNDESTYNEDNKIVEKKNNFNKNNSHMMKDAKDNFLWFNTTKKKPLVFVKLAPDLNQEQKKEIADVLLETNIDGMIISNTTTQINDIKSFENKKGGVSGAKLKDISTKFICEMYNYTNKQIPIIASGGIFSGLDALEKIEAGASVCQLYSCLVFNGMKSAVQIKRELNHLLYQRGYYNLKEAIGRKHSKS
Sequence of E3 ubiquitin-protein ligase XIAP (Homo sapiens) (P98170 whole entry, looked up): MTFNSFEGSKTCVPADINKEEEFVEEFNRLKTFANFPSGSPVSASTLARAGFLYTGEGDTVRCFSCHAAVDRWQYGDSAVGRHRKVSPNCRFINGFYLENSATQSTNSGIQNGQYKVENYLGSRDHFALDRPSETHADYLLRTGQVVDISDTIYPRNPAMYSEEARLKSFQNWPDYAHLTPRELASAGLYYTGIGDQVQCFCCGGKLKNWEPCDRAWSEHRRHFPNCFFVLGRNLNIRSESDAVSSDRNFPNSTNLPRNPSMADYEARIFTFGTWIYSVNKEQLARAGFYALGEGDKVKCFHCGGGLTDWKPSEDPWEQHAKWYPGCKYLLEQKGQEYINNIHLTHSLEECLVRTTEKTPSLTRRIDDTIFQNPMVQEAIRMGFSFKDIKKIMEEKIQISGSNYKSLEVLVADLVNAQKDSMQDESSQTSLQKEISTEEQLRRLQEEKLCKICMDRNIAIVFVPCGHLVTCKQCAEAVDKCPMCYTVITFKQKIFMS

Regarding `COCCOC(=O)N1C(=O)[C@@]2(c3cc(C#CC4(O)CCCCCC4)ccc31)[C@H](C(N)=O)[C@H]1C(=O)O[C@H](c3ccccc3)[C@H](c3ccccc3)N1[C@@H]2c1ccc(OCCO)cc1`, the z-score is -0.502 in experiment [1]; -0.0582 in experiment [2]; -1.71 in experiment [3]; -2.99 in experiment [4]; -4.26 in [5]; -1.97 in experiment [6]. The z-score in [7] was -0.69 (inactive); in [8] it was -1.29; in experiment [9], -1.7; in [10] it was -1.54 (inactive); in experiment [11], -0.905; in [12] it was 0.842 (inactive). Moreover, the z-score in [13] was -3.72 (inactive); in experiment [15], 2.53 (inactive); in [16], 2.58 (inactive); in experiment [17], 0.141 (inactive); in experiment [18], 0.282 (inactive); in experiment [19], -3.3. The composite z-score is 0.42 (inactive) in experiment [14] and 0.128 in experiment [20].

Consider `CC(C)(C)OC(=O)CC[C@@]1(C(=O)N2CCOCC2)N=C(c2ccc(OCCCO)cc2)O[C@@H]1c1ccccc1CN=[N+]=[N-]`, for which the z-score in experiment [1] was -0.688; in [2], 1.35; in [3], -0.261; in experiment [4], -0.169; in [5] it was -1.58; in experiment [6], 0.259. Besides, the z-score in experiment [7] is -0.506 (inactive); in experiment [8], -0.546; in experiment [9], -0.567; in experiment [10] it was 0.792 (inactive); in experiment [11], -0.538; in experiment [12], -0.295 (inactive). Besides, the z-score in [13] is -0.383 (inactive); in experiment [15] it was 0.342 (inactive); in experiment [16], -0.423 (inactive); in experiment [17], -0.294 (inactive); in experiment [18], -0.0909 (inactive); in experiment [19], -0.365. Also, the values for the composite z-score in experiment [14] and in experiment [20] were -0.405 (inactive) and 0.0345, respectively.

For `O=C1N(Cc2ccccc2)c2ccccc2C[C@@]12N=C(c1ccc(OCCCO)cc1)O[C@H]2c1ccccc1`, the z-score is -1.32 in experiment [1]; 0.84 in experiment [2]; -1.86 in experiment [3]; -3.33 in [4]; -4.24 in experiment [5]; -0.237 in experiment [6]. For the same compound, the z-score in experiment [7] is -0.0792 (inactive); in experiment [8], -1.29; in experiment [9], 0.811; in experiment [10], -1.63 (inactive); in [11], -0.449; in experiment [12], -1.21 (inactive). Moreover, the z-score in experiment [13] was -2.11 (inactive); in [15], 2.26 (inactive); in experiment [16], 1.18 (inactive); in experiment [17], 0.0946 (inactive); in experiment [18], -0.928 (inactive); in experiment [19], -1.69. Besides, the composite z-score in [14] is 0.318 (inactive); in experiment [20], 0.0918.

As to `CCc1cccc(NC(=O)O[C@H]2[C@H](OC(=O)Nc3ccccc3-c3ccccc3)[C@H](OC(=O)Nc3ccccc3-c3ccccc3)[C@@H](OC)O[C@@H]2CO)c1`, the z-score in experiment [1] was -2.01; in experiment [2] it was -0.228; in [3], -1.7; in [4], -1.62; in experiment [5], -0.201; in experiment [6] it was -0.812. Also, the z-score in [7] is -0.398 (inactive); in [8], -0.841; in experiment [9], -1; in experiment [10], -0.684 (inactive); in [11], 0.235; in [12], 0.371 (inactive). Also, the z-score is -0.444 (inactive) in experiment [13]; 0.537 (inactive) in experiment [15]; 2.19 (inactive) in [16]; -1.34 (inactive) in experiment [17]; -1.66 (inactive) in experiment [18]; -0.254 in experiment [19]. The composite z-score is -0.371 (inactive) in experiment [14] and 0.146 in experiment [20].

`COc1cc2c(cc1OC)CN(C(=O)[C@@H]1[C@H]3C(=O)O[C@H](c4ccccc4)[C@H](c4ccccc4)N3[C@H](c3ccc(O)cc3)[C@@]13C(=O)Nc1ccc(C#CC4=CCCCC4)cc13)CC2`: the z-score in experiment [1] is 0.434; in experiment [2], 0.641; in [3], 0.618; in experiment [4], -0.126; in [5] it was -1.58; in experiment [6], -0.948. Also, the z-score is 0.165 (inactive) in experiment [7]; -0.733 in [8]; 0.328 in experiment [9]; 0.175 (inactive) in [10]; 0.192 in experiment [11]; 0.45 (inactive) in experiment [12]. Besides, the z-score in experiment [13] is 0.466 (inactive); in experiment [15], 0.297 (inactive); in experiment [16], 1.48 (inactive); in experiment [17], -0.0342 (inactive); in experiment [18] it was 0.675 (inactive); in [19], 0.233. The results for the composite z-score in [14] and in experiment [20] were -0.151 (inactive) and -0.0108, respectively.

Turning to `COCCOC(=O)N1C(=O)[C@@]2(c3cc(C#CCCO)ccc31)[C@H](c1ccc(O)cc1)N1[C@H](c3ccccc3)[C@H](c3ccccc3)OC(=O)[C@H]1[C@@H]2C(=O)NC[C@H](O)c1ccccc1`, the z-score is 1.7 in [1]; 0.617 in experiment [2]; 1.2 in experiment [3]; 0.0034 in experiment [4]; -0.409 in experiment [5]; -0.424 in [6]. Further, the z-score is -1.55 (inactive) in experiment [7]; -0.429 in experiment [8]; -0.841 in experiment [9]; 0.908 (inactive) in experiment [10]; 1.63 in [11]; 0.597 (inactive) in experiment [12]. Further, the z-score in experiment [13] is 0.763 (inactive); in [15] it was 1.66 (inactive); in experiment [16], 1.06 (inactive); in experiment [17] it was 1.04 (inactive); in experiment [18], 1.67 (inactive); in [19], 1.2. For the same compound, the composite z-score was 0.612 (inactive) in experiment [14] and 0.0256 in [20].

Turning to `Cc1ccc(S(=O)(=O)N2[C@@H](c3ccccc3)C(C(=O)O)=CC[C@H]2c2ccc(F)cc2)cc1`, the z-score was -0.996 in [1]; 0.31 in experiment [2]; -0.73 in experiment [3]; 0.102 in experiment [4]; -0.296 in experiment [5]; -0.699 in experiment [6]. In addition, the z-score is 0.2 (inactive) in experiment [7]; 0.597 in experiment [8]; -1.09 in experiment [9]; 0.649 (inactive) in experiment [10]; 0.0445 in experiment [11]; -0.93 (inactive) in [12]. Moreover, the z-score is -0.3 (inactive) in experiment [13]; 0.244 (inactive) in [15]; -0.069 (inactive) in experiment [16]; -0.0944 (inactive) in [17]; 0.0973 (inactive) in experiment [18]; -0.858 in experiment [19]. In addition, the figures for the composite z-score in experiment [14] and in [20] were -0.667 (inactive) and 0.142, respectively.
